The values below come from PubChem BioAssay.

SMILES strings stand for the structures. Activity calls are given as the source filed them.

In one assay the target is Albumin (Bos taurus) (UniProt P02769). The assay is described as follows: bovine serum albumin binders on microarray, profiling panel, artefact control for SMM control protein annotation, biochemical, small-molecule microarray, Alexa647 label, 635/667 nm fluorescence (AID 1118).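 Further: score merges 667 nm emission intensity and signal-to-noise per printed compound spot.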 Conditions: BSA-A647 binding, fluorescence 635 nm, higher = more signal.
The nature of assay [1]: small-molecule microarray binders of probe aXIP, primary screen, biochemical, NeuroSMM set, 635/667 nm fluorescence (AID 1119).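 Further: probe is the protein aXip251-270 applied at 1 µg/mL to compound-printed slides; binding of probe to printed compounds measured as 667 nm fluorescence plus signal to noise.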 The note with it: higher = more signal, called active from +8 up or from −8 down.
Assay [2] in a line: small-molecule binders of probe aNOTCH3, primary screen, biochemical, small-molecule microarray, 635/667 nm fluorescence (AID 1120).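 Further: probe is a biotin-tagged antibody raised against NOTCH3 rather than NOTCH3 protein; score merges spot fluorescence near 667 nm with spot signal to noise.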 Conditions: higher = more signal.
Assay [3] in a line: small-molecule binders of probe aNOTCH2, primary screen, biochemical, small-molecule microarray, 635/667 nm fluorescence (AID 1121).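 Further: score merges feature fluorescence read at 667 nm with its signal to noise.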 Conditions: higher = more signal.
Assay [4] has as its target Carbonic anhydrase 2 (Homo sapiens) (UniProt P00918). Description: CAII small-molecule binders, profiling panel, biochemical, small-molecule microarray, Alexa647-labelled CAII (AID 1122). The note with it: CAII-A647 binding fluorescence, higher = more signal.
The nature of assay [5]: COS7 lysate on small-molecule microarray, probe aHis, 635 nm (AID 1123).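 Further: z-score combines 667nm fluorescence intensity with signal-to-noise per printed compound spot.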 Conditions: COS7 cell lysate, fluorescence, higher = more signal.
Assay [6] can be described thus: compound binding in COS7 lysate, probe aLAP1, primary screen, cell lysate, small-molecule microarray (AID 1124).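 Further: lysate comes from COS7 cells expressing LAP1 and is applied at 0.3 µg/mL; score merges spot fluorescence near 667 nm with signal-to-noise over triplicate slides.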 The note with it: probe aLAP1, fluorescence, higher = more signal.
The test system of another assay is Sam68 (KHDRBS1). The assay is described as follows: Sam68 small-molecule binders, primary screen, biochemical, small-molecule microarray, 635 nm fluorescence (AID 1125).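 Further: score merges 667 nm channel intensity with signal to noise over triplicate slides.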 The note with it: small-molecule microarray binding, higher = more signal.
The test system of assay [7] is Chordin-like protein 2 (CHRDL2). Description: CHRDL2 small-molecule binders, primary screen, biochemical, small-molecule microarray, 635 nm fluorescence (AID 1126).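 Further: printed compound slides probed with Chrdl2 protein at 4 µg/mL for 1 h at 4 C; score merges 667 nm emission intensity with signal to noise over three replicate slides.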 Conditions: small-molecule microarray binding, fluorescence 635 nm; higher = more signal.
In assay [8] the target is Concanavalin-A (Canavalia ensiformis) (UniProt P02866). The assay is described as follows: ConA small-molecule binders, primary screen, artefact control for SMM control protein annotation, biochemical, small-molecule microarray, Alexa647 label, 635 nm (AID 1127).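 Further: z combines 667 nm emission intensity with signal-to-noise across three replicate slides.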 Conditions: ConA-A647 binding fluorescence, higher = more signal.
Assay [9] can be described thus: anti-His antibody binders, primary screen, artefact control for SMM control protein annotation, biochemical, small-molecule microarray, 635 nm fluorescence (AID 1128).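 Further: score merges feature fluorescence with signal-to-noise for each printed compound spot.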 The note with it: anti-His Alexa647 antibody binding, higher = more signal.
Assay [10] deals with Human papillomavirus type 1a E7 protein (residues 1-88). The assay is described as follows: HPV1a E7 small-molecule binders, primary screen, biochemical, small-molecule microarray, residues 1-88, 635 nm (AID 1129). Conditions: small-molecule microarray binding, fluorescence 635 nm; higher = more signal.
Assay [11] concerns the target Focal adhesion kinase 1 (Homo sapiens) (UniProt Q05397). The assay is described as follows: small-molecule microarray binders of FAK, primary screen, biochemical, 635/667 nm fluorescence, BSA, DTT (AID 1130).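 Further: composite of spot emission at 667 nm and signal to noise over triplicate slides.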 Conditions: PTK2 binding, 635 nm fluorescence, higher = more signal.
The subject of assay [12] is Fibrinogen (Alexa647-labelled). Description: fibrinogen binders on compound microarrays, profiling panel, artefact control for SMM control-protein annotation, biochemical, small-molecule microarray, 635/667 nm fluorescence (AID 1131).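 Further: z-score merges 667 nm fluorescence with per-spot signal-to-noise over triplicate slides.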 The note with it: fibrinogen-A647 binding fluorescence, higher = more signal.
The target in assay [13] is Follistatin (Homo sapiens) (UniProt P19883). The assay is described as follows: follistatin binders on small-molecule microarrays, primary screen, biochemical, small-molecule microarray, 635/667 nm fluorescence (AID 1132). Conditions: FST binding, 635 nm fluorescence, higher = more signal.
Assay [14] deals with Fibroblast growth factor 2 (Homo sapiens) (UniProt P09038). Description: FGF2 binders on small-molecule microarrays, primary screen, biochemical, small-molecule microarray, 635/667 nm fluorescence (AID 1133). Conditions: small-molecule microarray binding, FGF2, fluorescence 635/667; higher = more signal.
The nature of assay [15]: mitochondrial membrane potential change in A549 cells, profiling panel, cell-based, JC-1 fluorescence, basal, 24 h, 100 nL (AID 1138).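 Further: A549 lung adenocarcinoma cells under basal conditions with no added stimulus; test concentration not given here.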 Conditions: higher = more signal.
For a further assay, the system named is Lefty1. The assay is described as follows: Lefty1 binders on small-molecule microarrays, primary screen, biochemical, small-molecule microarray, 635/667 nm fluorescence (AID 1139). Conditions: small-molecule microarray binding, fluorescence 635/667; higher = more signal.
In assay [16] the test system is wheat germ agglutinin (Triticum aestivum), Alexa647-labelled. Description: wheat germ agglutinin binders on compound microarrays, profiling panel, artefact control for SMM control-protein annotation, biochemical, small-molecule microarray, 635/667 nm fluorescence (AID 1140).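 Further: score merges 667 nm feature emission with signal to noise over triplicate slides.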 Conditions: WGA-A647 binding, 635 nm fluorescence, higher = more signal.
Assay [17] addresses Luciferin 4-monooxygenase (Photinus pyralis) (UniProt P08659). The assay is described as follows: firefly luciferase enzyme inhibitors, primary screen, biochemical, luminescence, purified enzyme, 2006 set (AID 1141).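 Further: cell-free assay with purified firefly luciferase at 100 ng per well in PBS; test concentration not given here.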 The note with it: SteadyGlo luminescence, 30 min, higher = more signal, called active from +8 up or from −8 down.

Sequence of Fibroblast growth factor 2 (Homo sapiens) (P09038 whole entry, looked up): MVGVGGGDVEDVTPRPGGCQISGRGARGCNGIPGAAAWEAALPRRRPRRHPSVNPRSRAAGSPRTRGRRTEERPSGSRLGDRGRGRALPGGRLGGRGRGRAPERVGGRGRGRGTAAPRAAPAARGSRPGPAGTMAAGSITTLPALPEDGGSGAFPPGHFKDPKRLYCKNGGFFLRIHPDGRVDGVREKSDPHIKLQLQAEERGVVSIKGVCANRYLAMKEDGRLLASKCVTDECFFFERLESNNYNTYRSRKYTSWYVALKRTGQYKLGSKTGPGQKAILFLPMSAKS
Sequence of Focal adhesion kinase 1 (Homo sapiens) (Q05397 whole entry, looked up): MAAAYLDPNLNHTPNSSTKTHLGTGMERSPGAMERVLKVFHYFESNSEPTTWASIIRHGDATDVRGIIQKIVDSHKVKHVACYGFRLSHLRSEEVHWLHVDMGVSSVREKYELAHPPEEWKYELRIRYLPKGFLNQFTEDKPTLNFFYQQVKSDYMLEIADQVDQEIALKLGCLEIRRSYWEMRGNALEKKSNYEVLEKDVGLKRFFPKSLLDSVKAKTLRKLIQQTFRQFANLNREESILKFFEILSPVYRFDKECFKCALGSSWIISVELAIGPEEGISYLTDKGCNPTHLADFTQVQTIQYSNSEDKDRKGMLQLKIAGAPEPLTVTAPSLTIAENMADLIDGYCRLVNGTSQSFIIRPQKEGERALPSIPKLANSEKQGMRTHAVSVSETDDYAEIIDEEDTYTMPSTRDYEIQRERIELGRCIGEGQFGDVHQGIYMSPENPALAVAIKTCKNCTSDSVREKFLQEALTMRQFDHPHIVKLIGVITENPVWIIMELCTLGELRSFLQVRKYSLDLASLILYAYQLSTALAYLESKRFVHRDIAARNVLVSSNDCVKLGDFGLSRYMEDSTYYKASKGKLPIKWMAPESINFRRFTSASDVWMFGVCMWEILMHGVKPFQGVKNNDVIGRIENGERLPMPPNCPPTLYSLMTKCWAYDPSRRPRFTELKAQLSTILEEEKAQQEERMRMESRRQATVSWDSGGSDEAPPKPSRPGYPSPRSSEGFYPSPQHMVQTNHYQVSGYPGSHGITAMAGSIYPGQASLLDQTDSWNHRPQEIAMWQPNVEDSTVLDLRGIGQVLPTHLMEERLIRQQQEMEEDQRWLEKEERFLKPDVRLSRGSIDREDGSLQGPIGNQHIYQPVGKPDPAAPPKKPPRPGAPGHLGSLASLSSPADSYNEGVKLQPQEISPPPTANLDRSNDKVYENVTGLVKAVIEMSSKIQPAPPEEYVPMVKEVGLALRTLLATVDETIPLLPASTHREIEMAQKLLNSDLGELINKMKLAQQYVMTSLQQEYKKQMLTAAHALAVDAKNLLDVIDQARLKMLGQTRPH
Sequence of Luciferin 4-monooxygenase (Photinus pyralis) (P08659 whole entry, looked up): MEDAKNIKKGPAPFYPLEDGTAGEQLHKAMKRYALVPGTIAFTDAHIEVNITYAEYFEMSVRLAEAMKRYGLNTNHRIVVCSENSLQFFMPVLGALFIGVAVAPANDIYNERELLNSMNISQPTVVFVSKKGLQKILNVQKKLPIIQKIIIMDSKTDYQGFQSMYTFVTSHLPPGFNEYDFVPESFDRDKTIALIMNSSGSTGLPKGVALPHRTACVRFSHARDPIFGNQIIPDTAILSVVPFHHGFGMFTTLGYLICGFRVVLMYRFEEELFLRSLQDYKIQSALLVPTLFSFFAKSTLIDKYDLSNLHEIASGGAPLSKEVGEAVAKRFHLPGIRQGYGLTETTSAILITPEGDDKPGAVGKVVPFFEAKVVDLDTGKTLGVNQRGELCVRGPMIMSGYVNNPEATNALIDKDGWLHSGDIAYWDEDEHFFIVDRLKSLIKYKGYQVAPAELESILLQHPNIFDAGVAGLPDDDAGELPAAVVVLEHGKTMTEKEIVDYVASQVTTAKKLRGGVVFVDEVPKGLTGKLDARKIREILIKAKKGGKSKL
Sequence of Albumin (Bos taurus) (P02769 whole entry, looked up): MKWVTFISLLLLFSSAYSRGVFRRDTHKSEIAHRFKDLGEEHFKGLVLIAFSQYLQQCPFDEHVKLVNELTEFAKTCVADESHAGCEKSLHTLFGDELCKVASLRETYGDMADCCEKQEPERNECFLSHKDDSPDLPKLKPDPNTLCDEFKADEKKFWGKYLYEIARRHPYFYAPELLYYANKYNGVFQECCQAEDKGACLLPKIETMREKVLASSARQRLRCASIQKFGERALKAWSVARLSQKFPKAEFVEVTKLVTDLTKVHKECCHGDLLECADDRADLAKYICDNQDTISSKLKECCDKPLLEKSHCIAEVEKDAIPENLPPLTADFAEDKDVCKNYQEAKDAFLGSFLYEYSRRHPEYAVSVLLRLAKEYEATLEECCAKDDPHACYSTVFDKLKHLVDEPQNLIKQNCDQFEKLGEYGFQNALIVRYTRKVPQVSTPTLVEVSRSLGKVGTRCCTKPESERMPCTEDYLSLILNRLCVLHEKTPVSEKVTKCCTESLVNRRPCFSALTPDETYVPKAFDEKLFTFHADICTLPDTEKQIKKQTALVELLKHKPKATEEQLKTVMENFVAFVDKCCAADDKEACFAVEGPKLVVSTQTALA
Sequence of Follistatin (Homo sapiens) (P19883 whole entry, looked up): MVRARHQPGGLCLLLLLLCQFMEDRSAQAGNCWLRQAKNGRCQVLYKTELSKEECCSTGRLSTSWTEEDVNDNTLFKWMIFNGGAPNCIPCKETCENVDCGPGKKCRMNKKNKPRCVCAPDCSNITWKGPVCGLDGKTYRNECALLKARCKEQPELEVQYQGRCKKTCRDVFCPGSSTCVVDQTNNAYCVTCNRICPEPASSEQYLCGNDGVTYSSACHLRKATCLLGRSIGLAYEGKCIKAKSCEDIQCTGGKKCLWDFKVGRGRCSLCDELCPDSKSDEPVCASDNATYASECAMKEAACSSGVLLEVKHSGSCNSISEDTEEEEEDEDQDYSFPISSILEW
Sequence of Concanavalin-A (Canavalia ensiformis) (P02866 whole entry, looked up): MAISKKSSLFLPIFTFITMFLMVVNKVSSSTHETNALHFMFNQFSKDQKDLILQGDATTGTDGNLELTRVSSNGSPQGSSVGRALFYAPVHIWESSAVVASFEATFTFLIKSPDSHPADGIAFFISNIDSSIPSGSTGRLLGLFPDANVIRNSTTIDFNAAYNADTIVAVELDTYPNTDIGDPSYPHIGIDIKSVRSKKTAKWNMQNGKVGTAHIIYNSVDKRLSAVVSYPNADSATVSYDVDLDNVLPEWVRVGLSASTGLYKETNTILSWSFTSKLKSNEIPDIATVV

For the molecule `CC(C)NC(=O)[C@@]1(C)c2ccccc2C(=O)N(Cc2cc(C(F)(F)F)cc(C(F)(F)F)c2)[C@H]1c1ccc(CO)cc1`, the composite z-score with Albumin (Bos taurus) was -0.47; in [2], -0.165; in [3] it was -0.123; in [4] it was 0.689; in [5], 2.07; in [6] it was -0.208. Moreover, the composite z-score was 0.784 in the assay on Sam68 (KHDRBS1); -1.39 in [7]; 0.0957 in assay [8]; -0.229 in [9]; 0.272 in [10]; 0.0662 in [11]. In addition, the composite z-score was -0.285 in assay [12]; -0.101 in [13]; -0.741 in [14]; -0.146 with Lefty1; -0.568 in assay [16]. Moreover, the composite Z-score in [1] is -0.0197 (inactive). For the same molecule, the z-score in assay [15] was 1.21; in assay [17], -0.734 (inactive).
As to `C[C@H]1NC(=O)[C@@]23C(=O)N[C@@H](Cc4ccccc4)C2[C@H](C)[C@@]2(C)O[C@H]2C3/C=C/C/C=C\CNC(=O)[C@@H]2CCCN2C1=O` (stereo not given in full), the composite z-score was -0.274 with Albumin (Bos taurus); -0.229 in assay [2]; -0.14 in [3]; 0.507 in assay [4]; 0.0441 in assay [5]; -0.301 in assay [6]. Besides, the composite z-score in the assay on Sam68 (KHDRBS1) is 0.574; in assay [7], 0.258; in assay [8], 1.13; in assay [9], -0.224; in assay [10], 0.303; in assay [11], 0.0122. Besides, the composite z-score in assay [12] came out at 0.859; in [13], 1.05; in [14] it was 0.692; in the assay on Lefty1, 0.946; in assay [16], 0.765. Also, the composite Z-score in [1] is 0.542 (inactive). For the same molecule, the z-score is 0.419 in [15] and 0.193 (inactive) in assay [17].
Regarding `O=C(c1ccccc1)N1Cc2ccccc2C[C@@]2(COC(c3ccc(OCCCO)cc3)=N2)C1=O`, the composite z-score in the assay with Albumin (Bos taurus) was 0.833; in [2], -0.0647; in [3], -0.0304; in [4] it was 0.288; in [5], 2.66; in assay [6] it was 0.549. Besides, the composite z-score was determined as 1.29 in the assay on Sam68 (KHDRBS1); 0.271 in [7]; 1.11 in [8]; 2.32 in assay [9]; 1.23 in [10]; 0.242 in assay [11]. In addition, the composite z-score came out at 0.905 in assay [12]; 1.34 in assay [13]; 1.45 in assay [14]; 0.663 in the assay on Lefty1; 0.71 in assay [16]. In [1], the composite Z-score was -0.305 (inactive). Moreover, the figures for the z-score in assay [15] and in assay [17] were 0.604 and -1.31 (inactive), respectively.
Consider `CC(CO)N1C(=O)[C@@H]2C3C(=O)OCCC/C=C\[C@H]3OC23C=CCN(C(C)(C)C)C(=O)[C@@H]13` (stereo not given in full), for which the composite z-score in the assay with Albumin (Bos taurus) is -0.757; in [2] it was -0.103; in [3], -0.167; in assay [4] it was 0.872; in assay [5] it was 0.295; in assay [6] it was 0.198. For the same molecule, the composite z-score was -0.0677 in the assay on Sam68 (KHDRBS1); -0.184 in assay [7]; 0.0099 in assay [8]; -0.286 in assay [9]; -0.615 in [10]; -0.05 in assay [11]. Further, the composite z-score was -0.47 in [12]; 0.122 in [13]; -0.0209 in assay [14]; 0.476 in the assay with Lefty1; -0.452 in assay [16]. Also, in assay [1], the composite Z-score was -0.483 (inactive). The z-score in assay [15] is -0.0344; in assay [17], -0.562 (inactive).
On to `O=C1c2ccccc2[C@](Cc2ccccc2I)(C(=O)NCCN2CCOCC2)[C@H](c2ccc(CO)cc2)N1C1CCCCC1`, for which the composite z-score with Albumin (Bos taurus) is 0.55; in assay [2], 0.323; in assay [3], -0.052; in [4], 0.548; in assay [5], 1.41; in [6] it was 0.382. For the same molecule, the composite z-score in the assay with Sam68 (KHDRBS1) turned out to be 1.31; in assay [7] it was 0.67; in assay [8], 1.15; in [9], 1.77; in assay [10] it was 1.19; in assay [11] it was 0.991. Also, the composite z-score came to 0.927 in assay [12]; 1.34 in assay [13]; 0.804 in [14]; 1.36 in the assay with Lefty1; 1.16 in assay [16]. In assay [1], the composite Z-score was 0.424 (inactive). The z-score was 1.34 in [15] and -0.147 (inactive) in assay [17].
